Assay results as given in the supplement of paper PMC6555819.

Assays:
Assay in all cases: PBM binding z-score (relative to random genomic background probes); higher = stronger binding; sequences stand for … in GC…GCGATTGACAGCGTAGAATGAAGG
[1] = test system: FXR:RXRa (NR concentration 270 nM, RXRa partner concentration 90 nM)
Summary of the method: (§1)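 Antibodies against each partner of ligand-free nuclear receptor dimers (one per run) detected binding on custom Agilent 4×180K protein-binding microarrays after 1 h incubation. The double-stranded probes had 34-nt variable regions carrying direct-repeat seeds, single-nucleotide variants, half-site ablations and random human genomic background sequences. Binding z-scores, from regression-normalized fluorescence, use the random background probes as reference.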

[2] = test system: LXRa:RXRa (NR concentration 270 nM, RXRa partner concentration 90 nM)
Summary of the method: as §1

[3] = test system: LXRa homodimer (NR concentration 270 nM)
Summary of the method: as §1

[4] = test system: LXRb:RXRa (NR concentration 270 nM, RXRa partner concentration 90 nM)
Summary of the method: as §1

[5] = test system: LXRb homodimer (NR concentration 270 nM)
Summary of the method: as §1

[6] = test system: PPARa:RXRa (NR concentration 270 nM, RXRa partner concentration 90 nM)
Summary of the method: as §1

[7] = test system: PPARg:RXRa (NR concentration 180 nM, RXRa partner concentration 90 nM)
Summary of the method: as §1

[8] = test system: PPARg:RXRa 270nM:90nM, anti-RXR (NR concentration 270 nM, RXRa partner concentration 90 nM)
Summary of the method: as §1

[9] = test system: PPARg:RXRa 30nM:10nM, anti-RXR (NR concentration 30 nM, RXRa partner concentration 10 nM)
Summary of the method: as §1

[10] = test system: PPARg:RXRa 90nM:30nM, anti-RXR (NR concentration 90 nM, RXRa partner concentration 30 nM)
Summary of the method: as §1

[11] = test system: PPARg:RXRa DBDmut IVT, anti-RXR (DBD mutation: RXRa K156A/R161A, NR concentration 270 nM, RXRa partner concentration 90 nM)
Summary of the method: as §1

[12] = test system: PPARg:RXRa IVT, anti-PPARg (NR concentration 270 nM, RXRa partner concentration 90 nM)
Summary of the method: as §1

[13] = test system: PPARg DBDmut:RXRa IVT, anti-PPARg (DBD mutation: PPARg1 K132A/R137A, NR concentration 270 nM, RXRa partner concentration 90 nM)
Summary of the method: as §1

[14] = test system: PPARg DBDmut IVT, anti-PPARg (DBD mutation: PPARg1 K132A/R137A, NR concentration 270 nM)
Summary of the method: as §1

[15] = test system: PPARg homodimer (NR concentration 180 nM)
Summary of the method: as §1

[16] = test system: PXR:RXRa (NR concentration 270 nM, RXRa partner concentration 90 nM)
Summary of the method: as §1

[17] = test system: PXR homodimer (NR concentration 270 nM)
Summary of the method: as §1

[18] = test system: RARa:RXR (NR concentration 270 nM, RXRa partner concentration 90 nM)
Summary of the method: as §1

[19] = test system: RARa homodimer (NR concentration 270 nM)
Summary of the method: as §1

[20] = test system: RARb:RXRa (NR concentration 270 nM, RXRa partner concentration 90 nM)
Summary of the method: as §1

Row | Sequence | PBM binding z-score [1] | PBM binding z-score [2] | PBM binding z-score [3] | PBM binding z-score [4] | PBM binding z-score [5] | PBM binding z-score [6] | PBM binding z-score [7] | PBM binding z-score [8] | PBM binding z-score [9] | PBM binding z-score [10] | PBM binding z-score [11] | PBM binding z-score [12] | PBM binding z-score [13] | PBM binding z-score [14] | PBM binding z-score [15] | PBM binding z-score [16] | PBM binding z-score [17] | PBM binding z-score [18] | PBM binding z-score [19] | PBM binding z-score [20]
1 | ACTAGTTGGTCAGCTGAGTTCACACACAATTCGG | 1.06 | 1.59 | 1.72 | 1.59 | 0.275 | 1.65 | 0.747 | 0.792 | 0.098 | 0.251 | 1.2 | 1.32 | 0.662 | 0.707 | 0.775 | 5.66 | 6.87 | 2.32 | 0.2 | 2
2 | TAGCCTAGGTCATTCGGGCCAGTATAGTGTCGGC | 4.65 | 3.71 | 1.53 | 2.35 | 0.458 | 3.55 | 1.61 | 2.21 | -0.0237 | 1.26 | 1.8 | 2.76 | -0.115 | -0.745 | 0.969 | 2.11 | 0.189 | 2.39 | -0.428 | 3.74
3 | GCGACTGGGGCAAAGAAGGTTACCATAAGGTTGG | 1.24 | 0.788 | -0.0747 | 1.06 | -0.824 | 1.72 | 1.56 | 2.22 | 0.513 | 1.66 | 4.68 | 3.4 | -0.0271 | -0.382 | 0.618 | 1.11 | -0.136 | 1.22 | -0.528 | 1.59
4 | AGTCAAAATTCAGGACGAGGTAACGTAAAGCACG | 0.194 | -0.186 | 0.224 | -0.188 | -0.336 | 0.0316 | 0.944 | 0.294 | 0.281 | 0.217 | -0.124 | 0.504 | 0.875 | 0.0968 | 0.59 | -0.0686 | 0.0838 | 0.591 | 0.657 | 0.118
5 | CAGCCTAGGTCAGGGCCAGTAGAGGAGGAACGTT | 1.51 | 0.675 | -0.538 | 0.358 | -1.25 | 1.97 | 0.595 | 0.833 | -0.754 | 0.0745 | 1.54 | 1.51 | -1.47 | -0.919 | 1.22 | -0.278 | -0.736 | 0.769 | -0.574 | 3.42
6 | CCTCCAAGGTCAAAGGTCAGTGAAGAGATGACGG | 8.2 | 6.83 | 3.53 | 6.63 | 1.95 | 7.19 | 10.5 | 8.79 | 8.47 | 9.3 | 3.51 | 5.62 | 0.87 | -0.101 | 3.71 | 6.78 | 2.06 | 8.62 | 3.07 | 6.03
7 | CGAACTAGGTCATCCAGGAGAGTGAATACATTGA | 3.98 | 2.66 | 0.805 | 1.98 | -0.132 | 4.89 | 7.72 | 6.23 | 3.86 | 5.76 | 7.67 | 8.61 | 1.76 | 0.981 | 2.19 | 1.34 | 0.448 | 2.31 | 0.76 | 3.78
8 | TCTTGGAGATCAAAGGTTAAGAAAGCCGAAGCCT | 2.17 | 2.17 | -0.196 | 2.2 | -0.93 | 4.34 | 5.56 | 6.62 | 5.5 | 7 | 1.05 | 2.18 | -0.186 | -0.682 | 0.267 | 2.44 | -0.521 | 3.89 | -0.387 | 1.9
9 | CGTCAAAGTTCAGGGTAACGTAACAGAAAGCAGC | 4.15 | 3.51 | 1.23 | 2.3 | 0.634 | 3.48 | 3.14 | 3.57 | 1.26 | 2.42 | 0.483 | 1.35 | 0.319 | 0.192 | 2.87 | 2.66 | 1.67 | 2.17 | 1.09 | 4.33
10 | CCTATTAATTGACCATAAGGGCAACCGAAGCTCG | 0.865 | 0.6 | 1.66 | 0.747 | 0.711 | 0.737 | 0.586 | 0.878 | 0.302 | 0.73 | 0.352 | 0.562 | 0.908 | 0.978 | 2.66 | 0.673 | 1.92 | 1.11 | 3.76 | 1.42
11 | GGAACGAGGGCATTCGAGTCGATAGCATGGCGAT | 0.976 | 0.293 | -0.802 | -0.159 | -0.384 | 1.15 | 0.824 | 0.495 | -0.192 | 0.0537 | 2.96 | 2.19 | -0.0559 | -0.671 | -0.141 | 1.5 | 0.546 | 0.428 | -0.54 | 1.48
12 | CCTTACGGGTCACTGACCGGTTATAGCATTTGGA | 5.3 | 5.49 | 1.84 | 4.04 | 0.194 | 5 | 3.68 | 4.28 | 1.31 | 2.95 | 3.02 | 3.86 | 1.44 | -0.432 | 2.45 | 2.93 | 0.0567 | 3.72 | 1.71 | 3.96
13 | CCTACTGGGCCAAAGATCATTGATTCCAATGCTC | -0.285 | -0.527 | -0.374 | -0.317 | -0.68 | 3.5 | 6.88 | 7.31 | 6.04 | 7.74 | 4.33 | 4.24 | -0.277 | 0.286 | 0.269 | -0.408 | -0.738 | -0.185 | -0.399 | -0.0314
